# Laboratory results from PubChem BioAssay AID1962 (The Scripps Research Institute Molecular Screening Center, 2009).
# Out of some 300,000 compounds screened, about 2,500 (0.83%) were called active. The sample holds actives, similar compounds and a random draw of the others, so the mix is not that of the screen. A number with no mark means an inactive call.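 The calls were made as follows: active = inhibition above the mean of all tested compounds plus 3 SD, set per screening campaign (cut at about 24% in these data); inactive = the rest.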
# System: tRNA 2'-phosphotransferase TPT1 (Candida albicans SC5314)
# Test: Candida albicans TPT1 enzyme inhibitors, primary screen, biochemical, fluorescence polarization (AID 1962);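 also: plate controls were DMSO alone for no effect and ferristatin control at 100 nM for full effect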
# Conditions: recombinant caTPT1, FP RNA substrate dephosphorylation; at 5 µM; active compounds read high
row,SMILES,inhibition
1,COc1ccc(C2=NN(C(C)=O)C(c3ccccc3)C2)cc1 (stereo not given),-4.9%
2,COc1cc(N=Cc2c(O)[nH]c3ccccc23)cc(OC)c1OC,-0.99%
3,O=C(CN1C(=O)NC(Cc2ccccc2)(Cc2ccccc2)C1=O)NCC1CCCCC1,0.35%
4,Cc1c(-c2ccccc2)cn2c1-c1ccc(C)n1CC2,49% (active)
5,Cc1cc(N=CC2=C(O)CCCC2=O)no1,-5.36%
6,O=C(O)C(c1ccccc1)N1C(=O)/C(=C\c2ccc(-c3cccc(Cl)c3)o2)SC1=S (stereo not given),134% (active)
7,COc1ccc(C(=O)Nc2sc(C)c(C)c2CN2CCOCC2)cc1,2.12%
8,CCC(c1nnnn1Cc1ccccc1)N(Cc1cc2cc(OC)ccc2[nH]c1=O)CC1CCCO1 (stereo not given),-1.86%
9,COC1(C2=NCCN2)COc2ccccc2O1 (stereo not given),-5.32%
10,Cc1ccc(Nc2nc(Cl)c(C=O)s2)cc1,54.2% (active)
11,CC(C)NS(=O)(=O)c1ccc(NC(=O)c2cccnc2)cc1,6.23%
12,COc1ccccc1C1SCCN1C(=O)c1ccc([N+](=O)[O-])cc1 (stereo not given),1.69%
13,O=C1NCC(=O)N(Cc2ccccc2)/C1=C/c1ccccc1,1.04%
14,COc1ccc(CCN2C(=O)C(C)=C(C)C2=O)cc1OC,1.36%
15,Cc1ccn2c(c1)nc(=O)c1cc(S(=O)(=O)N3CCC(C)CC3)ccc12,0.45%
16,Nc1nonc1-n1nnc(C(=O)N/N=C/c2cc(Br)ccc2O)c1CSC1=NCCS1,24.7% (active)
17,CCCCn1c(=O)c(C(C)=O)c(O)c2ccccc21,3.63%
18,COc1ccc(-c2nn(-c3ccccc3)cc2/C=C2/SC(=S)N(CCCC(=O)O)C2=O)c(C)c1,1.54%
19,CN(C)c1ccc(/C=N\S(=O)(=O)c2ccccc2)cc1,0.48%
20,O=C(/C=C/c1ccc(N2CCOCC2)cc1)c1ccccc1,84.1% (active)

row,SMILES,inhibition
1,Cc1cc(NC(=O)Nc2c[nH]c(=O)[nH]c2=O)ccc1Br,0.27%
2,CCOc1ccc2nc(N(CCCN(C)C)C(=O)c3ccc(C(=O)c4ccccc4)cc3)sc2c1,-1.89%
3,CCn1c(-c2cc(OC)ccc2OC)csc1=Nc1c(C)n(C)n(-c2ccccc2)c1=O,-1.13%
4,O=c1[nH]nc(SCCS(=O)(=O)c2ccc(F)cc2)n1-c1ccccc1C(F)(F)F,-4.89%
5,C#CCOCCOCCOCCNc1nc(N2CCN(C(=O)[C@H](CCCCN)n3cc(CCC(=O)O)nn3)CC2)nc(N2CCN(C(=O)[C@H](CCCCN)n3cc(CC(C)O)nn3)CC2)n1 (stereo not given in full),-2.04%
6,COc1ccc(C2=NN(C(=O)c3cccnc3)C(c3ccccc3)C2)cc1 (stereo not given),3.29%
7,O=C(N1CCOCC1)N1CCOCC1,-4.04%
8,COc1ccc(C(C(=O)NC2CCCCC2)N(C(=O)Cc2c[nH]c3ccccc23)c2ccccc2)cc1OC (stereo not given),4.78%
9,Cc1ccc(CSCC(=O)N(C)CC(=O)Nc2cccc(F)c2)cc1,1.31%
10,COc1ccc(-n2c(C)cc(C(=O)CN3C(=O)NC4(CCc5ccccc54)C3=O)c2C)cc1 (stereo not given),-8.74%
11,CSc1ncccc1C(=O)Nc1nc2ccc(F)cc2s1,-0.86%
12,Cc1c(C(=O)N2CCCc3ccccc32)sc2nc(-c3ccccc3)cn12,-1.15%
13,Cc1ccc(-n2c(O)c(C=Nc3ccc(S(=O)(=O)Nc4ncccn4)cc3)c3ccccc3c2=O)cc1C,1.02%
14,Cc1ccc(SCc2c(C(=O)N/N=C/c3cccnc3)nnn2-c2nonc2N)cc1,0.4%
15,CCNc1nc(NCC)nc(N/N=C/c2ccc(O)c(OC)c2)n1,-0.04%
16,COC(=O)c1[nH]c2ccccc2c1NC(=O)CN1CCCc2ccccc21,11.9%
17,Cc1cc(/C=N/NC(=O)c2cccnc2)c(C)n1CC(C)C,-3.6%
18,O=C(CNc1ccc(F)cc1F)NC(=O)NCc1ccco1,-0.97%
19,COc1ccc(/C=C(/NC(=O)c2ccc(C)cc2)c2nc3ccccc3[nH]2)cc1OC,-0.67%
20,O=C(O)c1ccc2c(c1)C(=O)N(c1ccc(/C=C/C(=O)c3ccccc3)cc1)C2=O,17.6%

row,SMILES,inhibition
1,COc1ccc(CC2c3cc(OC)c(OC)cc3CC[N+]2(C)CCC(=O)OCCCCCOC(=O)CC[N+]2(C)CCc3cc(OC)c(OC)cc3C2Cc2ccc(OC)c(OC)c2)cc1OC (stereo not given),0%
2,O=[N+]([O-])c1ccc(N=Cc2c(O)ccc3ccccc23)cc1,3.33%
3,O=C(CN1C(=O)c2ccccc2C1=O)NCc1ccc(C(=O)O)cc1,36.6% (active)
4,COc1cc(NC(=O)C2=CC(c3ccco3)=NS(=O)(=O)N2C)cc(OC)c1OC,-0.29%
5,Cn1c2ccccc2c2cc(/C=C(\NC(=O)c3ccccc3)C(=O)NCC(=O)O)ccc21,86.7% (active)
6,COc1ccc(N=C(C)c2sc3ccccc3c2O)cc1,63.5% (active)
7,Cc1cc(O)c(Sc2ccccc2)c(=O)o1,0.86%
8,CSc1nc(N(C)NC(=O)c2cccc(C)c2)c2ccccc2n1,-0.9%
9,N#CC1=C(N)Oc2c(sc3ccccc23)C1c1ccco1 (stereo not given),100% (active)
10,CCOC(=O)c1oc2c(CN3CCN(CCO)CC3)c(O)c(CC)cc2c(=O)c1-c1nc2ccccc2s1,-0.54%
11,NC1=C([N+](=O)[O-])C(c2ccccc2)C2=C(CCCC2=O)O1 (stereo not given),2.19%
12,N#CC(C#N)=CN=c1ccn(Cc2ccc(Cl)cc2Cl)cc1,0.38%
13,CC(=O)Oc1ccc(N(C(C)=O)S(=O)(=O)c2ccc3ccccc3c2)cc1Br,-2.05%
14,Cn1c(-c2ccc(C(F)(F)F)cc2)cc2onc(-c3ccccc3)c2c1=O,1.56%
15,O=C(CN1C(=O)NC2(CCCCC2)C1=O)NCCc1c[nH]c2ccccc12,-3.99%
16,CCN(CC)C(=O)CSC(Nc1cccc(F)c1)=C(C#N)C#N,62.4% (active)
17,C#CCOCCOCCOCCNc1nc(N2CCN(C(=O)Cn3cc(CCCCN)nn3)CC2)nc(N2CCN(C(=O)[C@H](CCCCN)n3cc(CCC(=O)O)nn3)CC2)n1,-1.83%
18,COc1cc(=O)[nH]c(=O)n1C(=O)Cc1ccccc1,1.99%
19,CCCCN(CCCC)CCNC(=O)CN1C(=O)COc2ccc(S(=O)(=O)N3CCOCC3)cc21,-4.55%
20,CN1C(=O)/C(=C/c2ccco2)SC1=Nc1cccc(C(=O)O)c1,-0.91%
